This note sets out measurements from ChEMBL document CHEMBL2218924, “A broad activity screen in support of a chemogenomic map for kinase signalling research and drug discovery” (Biochem J, 2013).

The target of test [1] is T1, Serine/threonine-protein kinase TBK1 (Homo sapiens) (UniProt Q9UHD2).
T1 sequence (whole entry): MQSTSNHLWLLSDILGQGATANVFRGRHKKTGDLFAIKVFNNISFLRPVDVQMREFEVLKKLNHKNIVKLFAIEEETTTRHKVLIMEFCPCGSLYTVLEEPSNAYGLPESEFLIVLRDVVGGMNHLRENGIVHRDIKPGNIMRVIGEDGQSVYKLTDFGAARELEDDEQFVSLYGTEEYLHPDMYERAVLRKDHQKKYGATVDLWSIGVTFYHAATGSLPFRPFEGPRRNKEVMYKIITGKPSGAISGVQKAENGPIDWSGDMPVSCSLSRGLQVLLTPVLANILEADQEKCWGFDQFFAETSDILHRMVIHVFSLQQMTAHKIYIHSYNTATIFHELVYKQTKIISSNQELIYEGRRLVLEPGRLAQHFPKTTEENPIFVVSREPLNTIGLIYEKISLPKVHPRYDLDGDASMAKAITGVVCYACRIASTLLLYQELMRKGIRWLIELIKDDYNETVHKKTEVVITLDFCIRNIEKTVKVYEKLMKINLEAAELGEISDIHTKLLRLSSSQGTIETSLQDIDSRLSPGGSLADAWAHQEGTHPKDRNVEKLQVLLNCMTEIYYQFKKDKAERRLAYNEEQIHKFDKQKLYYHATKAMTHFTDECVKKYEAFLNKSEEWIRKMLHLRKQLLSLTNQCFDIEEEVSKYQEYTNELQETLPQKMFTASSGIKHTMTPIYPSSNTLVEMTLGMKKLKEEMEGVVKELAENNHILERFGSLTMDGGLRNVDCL
The conditions noted are these: at 1 µM.

For test [2], the target named is T1, Serine/threonine-protein kinase TBK1 (Homo sapiens). The conditions noted are these: at 10 µM.
Test [3] deals with T2, TGF-beta receptor type-1 (Homo sapiens) (UniProt P36897).
T2 sequence (whole entry): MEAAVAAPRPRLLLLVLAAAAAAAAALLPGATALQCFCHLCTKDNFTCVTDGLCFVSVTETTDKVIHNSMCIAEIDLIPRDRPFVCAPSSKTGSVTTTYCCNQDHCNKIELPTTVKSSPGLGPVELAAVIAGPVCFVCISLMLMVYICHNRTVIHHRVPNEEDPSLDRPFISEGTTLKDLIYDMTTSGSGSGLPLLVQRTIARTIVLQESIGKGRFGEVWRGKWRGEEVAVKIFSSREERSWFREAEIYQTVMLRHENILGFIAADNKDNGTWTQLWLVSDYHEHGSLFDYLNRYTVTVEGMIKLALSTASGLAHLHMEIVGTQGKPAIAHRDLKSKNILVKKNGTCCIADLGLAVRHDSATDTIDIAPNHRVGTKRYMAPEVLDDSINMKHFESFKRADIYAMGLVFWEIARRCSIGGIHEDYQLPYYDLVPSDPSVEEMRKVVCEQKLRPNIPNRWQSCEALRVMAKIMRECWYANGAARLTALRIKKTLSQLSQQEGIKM
The conditions noted are these: at 1 µM.

In test [4] the target is T2, TGF-beta receptor type-1 (Homo sapiens). Particulars: at 10 µM.
Test [5] deals with Insulin-like growth factor 1 receptor (Homo sapiens) (UniProt P08069). Particulars: at 1 µM.
Chain of Insulin-like growth factor 1 receptor (Homo sapiens) (P08069 31-736 limits assumed): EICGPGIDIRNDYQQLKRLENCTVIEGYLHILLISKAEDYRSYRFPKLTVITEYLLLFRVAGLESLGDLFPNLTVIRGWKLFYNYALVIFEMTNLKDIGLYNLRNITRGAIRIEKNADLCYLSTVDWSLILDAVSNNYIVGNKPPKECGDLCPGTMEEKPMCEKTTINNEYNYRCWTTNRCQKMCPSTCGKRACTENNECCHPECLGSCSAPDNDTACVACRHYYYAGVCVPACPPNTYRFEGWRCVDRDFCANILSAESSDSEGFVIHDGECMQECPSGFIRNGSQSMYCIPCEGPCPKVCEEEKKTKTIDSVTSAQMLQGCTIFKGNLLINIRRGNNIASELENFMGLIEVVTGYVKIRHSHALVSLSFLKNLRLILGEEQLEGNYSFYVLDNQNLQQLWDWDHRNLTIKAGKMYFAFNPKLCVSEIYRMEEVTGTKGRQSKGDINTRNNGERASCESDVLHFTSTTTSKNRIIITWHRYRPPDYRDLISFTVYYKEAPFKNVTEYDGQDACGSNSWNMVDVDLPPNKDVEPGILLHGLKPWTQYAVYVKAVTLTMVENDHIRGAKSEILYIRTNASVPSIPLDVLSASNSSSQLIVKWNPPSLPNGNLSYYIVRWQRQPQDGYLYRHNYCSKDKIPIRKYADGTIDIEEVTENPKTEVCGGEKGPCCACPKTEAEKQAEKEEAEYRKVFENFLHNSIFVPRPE
Chain of Insulin-like growth factor 1 receptor (Homo sapiens) (P08069 741-1367 limits assumed): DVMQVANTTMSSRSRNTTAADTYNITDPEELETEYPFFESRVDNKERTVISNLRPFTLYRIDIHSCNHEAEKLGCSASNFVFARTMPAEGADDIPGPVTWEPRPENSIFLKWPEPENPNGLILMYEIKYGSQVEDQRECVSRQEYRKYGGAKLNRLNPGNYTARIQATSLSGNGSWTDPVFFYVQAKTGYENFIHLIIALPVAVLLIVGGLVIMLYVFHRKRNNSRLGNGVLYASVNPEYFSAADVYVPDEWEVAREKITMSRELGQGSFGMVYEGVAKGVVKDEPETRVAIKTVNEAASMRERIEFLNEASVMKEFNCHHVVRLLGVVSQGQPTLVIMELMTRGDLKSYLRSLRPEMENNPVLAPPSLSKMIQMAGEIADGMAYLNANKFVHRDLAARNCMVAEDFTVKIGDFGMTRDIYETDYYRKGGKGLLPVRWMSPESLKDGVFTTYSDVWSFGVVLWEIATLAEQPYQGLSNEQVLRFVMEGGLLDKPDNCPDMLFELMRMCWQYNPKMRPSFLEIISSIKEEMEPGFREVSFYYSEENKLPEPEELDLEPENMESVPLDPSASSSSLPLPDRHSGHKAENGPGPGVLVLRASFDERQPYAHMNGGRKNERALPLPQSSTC
The target of test [6] is T3, Inhibitor of nuclear factor kappa-B kinase subunit alpha (Homo sapiens) (UniProt O15111).
T3 sequence (whole entry): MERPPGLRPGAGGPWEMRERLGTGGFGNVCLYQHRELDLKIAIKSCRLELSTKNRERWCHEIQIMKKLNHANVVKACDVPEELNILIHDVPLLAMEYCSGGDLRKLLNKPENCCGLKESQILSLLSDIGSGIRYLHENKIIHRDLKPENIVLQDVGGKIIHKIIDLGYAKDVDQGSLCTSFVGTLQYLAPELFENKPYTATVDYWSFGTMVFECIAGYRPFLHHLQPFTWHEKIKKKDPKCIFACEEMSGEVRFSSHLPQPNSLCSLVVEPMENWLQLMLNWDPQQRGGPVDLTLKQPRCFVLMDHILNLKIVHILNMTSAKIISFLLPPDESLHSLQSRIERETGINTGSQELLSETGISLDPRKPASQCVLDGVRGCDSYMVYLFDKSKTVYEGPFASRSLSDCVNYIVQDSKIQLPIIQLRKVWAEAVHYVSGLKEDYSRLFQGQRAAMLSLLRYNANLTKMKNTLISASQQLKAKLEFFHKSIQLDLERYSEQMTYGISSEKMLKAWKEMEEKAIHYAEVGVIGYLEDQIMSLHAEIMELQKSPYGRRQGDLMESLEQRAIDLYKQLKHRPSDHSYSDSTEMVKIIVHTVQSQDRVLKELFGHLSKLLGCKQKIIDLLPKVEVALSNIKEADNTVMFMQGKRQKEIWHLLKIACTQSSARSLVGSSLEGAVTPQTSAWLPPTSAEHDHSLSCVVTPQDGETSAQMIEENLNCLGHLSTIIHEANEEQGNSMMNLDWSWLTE
Particulars: at 1 µM.

The target of test [7] is T3, Inhibitor of nuclear factor kappa-B kinase subunit alpha (Homo sapiens). Particulars: at 10 µM.
Test [8] addresses T4, Inhibitor of nuclear factor kappa-B kinase subunit beta (Homo sapiens) (UniProt O14920).
T4 sequence (whole entry): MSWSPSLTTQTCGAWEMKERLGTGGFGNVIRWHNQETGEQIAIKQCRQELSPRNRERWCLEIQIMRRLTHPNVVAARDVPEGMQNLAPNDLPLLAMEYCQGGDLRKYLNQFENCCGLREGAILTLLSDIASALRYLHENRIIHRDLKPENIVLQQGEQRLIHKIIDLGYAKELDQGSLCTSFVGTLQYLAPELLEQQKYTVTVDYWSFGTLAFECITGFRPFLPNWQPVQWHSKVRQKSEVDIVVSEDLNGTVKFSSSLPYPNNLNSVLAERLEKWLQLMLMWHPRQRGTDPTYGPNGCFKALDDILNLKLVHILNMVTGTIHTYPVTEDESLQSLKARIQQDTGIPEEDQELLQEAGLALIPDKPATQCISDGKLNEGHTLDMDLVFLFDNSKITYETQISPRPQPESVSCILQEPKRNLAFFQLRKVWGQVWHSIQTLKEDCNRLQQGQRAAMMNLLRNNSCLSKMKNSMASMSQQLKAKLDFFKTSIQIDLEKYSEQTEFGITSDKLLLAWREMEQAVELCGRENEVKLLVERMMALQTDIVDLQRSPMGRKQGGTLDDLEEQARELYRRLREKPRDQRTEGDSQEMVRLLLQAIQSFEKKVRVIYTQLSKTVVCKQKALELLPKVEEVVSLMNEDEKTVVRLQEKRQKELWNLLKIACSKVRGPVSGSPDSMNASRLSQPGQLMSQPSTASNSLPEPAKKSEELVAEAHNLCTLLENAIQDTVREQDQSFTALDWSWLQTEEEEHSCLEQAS
The conditions noted are these: at 1 µM.

The target of test [9] is T4, Inhibitor of nuclear factor kappa-B kinase subunit beta (Homo sapiens). The conditions noted are these: at 10 µM.

On to `CN(C)CCCn1cc(C2=C(c3c[nH]c4ccccc34)C(=O)NC2=O)c2ccccc21`, for which the residual activity – broadly, the signal under treatment as a percentage of the control signal – in [1] is 80%; in test [2], 22%; in test [3], 91%; in [4] it was 71%; in [5] it was 110%; in [6], 101%. Also, the residual activity in test [7] stood at 58%; in [8], 104%; in test [9] it was 82%.
